# The campaign covered roughly 1,800 compounds. About 410 (23%) were called active. Not all results are given here. Results with a measured potency or affinity are listed apart. A number with no mark means an inactive call. The rule behind the calls is not given here.
# Test: viability of Vero cells under compound – cytotoxicity control for flavivirus capping enzyme inhibitors (AID 588742)
# Conditions: cytotoxicity counter-screen; series mostly up to 40 µM; viability: at the top concentration
row,SMILES,viability
1,C=CCN=C1N[C@@H](c2cccc(C(F)(F)F)c2)C(C(=O)OC)=C(C)N1CC,96.3%
2,Cc1c(OC(=O)c2ccc([N+](=O)[O-])cc2)c2c(c[n+]1C)COC(C)(C)OC2,102%
3,CCOC(=O)c1cc(-c2ccc(/C=C3/C(=O)NC(=O)C(C#N)=C3C)o2)ccc1Cl,115%
4,CCC(c1ccccc1)C(CC)c1cc(O)c(O)c(O)c1 (stereo not drawn),87.2%
5,N#CC1=C(N)C2=C(N3CCCCC3)CCCC2C1(C#N)C#N (stereo not drawn),95.8%
6,COc1ccc(C2Nc3cccc4cccc(c34)N2)cc1,106%
7,COc1ccc(-c2cc(-c3ccc(Cl)cc3)c(C#N)c(SCC(=O)O)n2)cc1,82.6%
8,CCOC(=O)/C(C#N)=C/c1c(N2CCN(CC)CC2)nc2c(C)cccn2c1=O,102%
9,COc1ccccc1N(O)C1CC(=O)N(c2ccc(F)cc2)C1=O (stereo not drawn),105%
10,CC(=O)N(C1=C(Cl)C(=O)c2ccccc2C1=O)c1ccc(C(=O)O)cc1,114% [at 20 µM]
11,O=S(c1ccccc1O)S(=O)c1ccccc1O (stereo not drawn),106%
12,Cc1cc(=O)n(CCc2ccccc2)c(O)c1C#N,105%
13,CC1CC2=C(NC(=S)NC2c2ccccc2F)/C(=C/c2ccccc2F)C1 (stereo not drawn),85.3%
14,COc1ccc(N2C(=O)C(Cl)=C(N3CCOCC3)C2=O)cc1,97.6%
15,O=C1N=c2ccc(Br)cc2=C1c1sc(=S)n(NS(=O)(=O)c2ccccc2)c1O,91.5%
16,COC(=O)CN(c1ccccc1C)S(C)(=O)=O,97%
17,COc1cccc(/C=C2\SC(=S)N(C(Cc3ccccc3)C(=O)O)C2=O)c1 (stereo not drawn),95.1%
18,COc1ccc(-c2csc(NC(=O)CSc3nc(C)nc4sc(C(=O)O)c(C)c34)n2)cc1,94.1%
19,Oc1ccc(/C=N/NC(=S)Nc2cccnc2)c(O)c1O,92.2%
20,CCSc1ncc(Cl)c(C(=O)N(Cc2ccc(N(C)C)cc2)C2CCS(=O)(=O)C2)n1 (stereo not drawn),93.8%
21,CCN(CCO)c1ccc(NC(=S)Nc2cccc(S(=O)(=O)N(C)C)c2)cc1,95.5%
22,COc1ccc(NC(=S)NNc2ccc(S(=O)(=O)Nc3ccccc3C(=O)O)cc2[N+](=O)[O-])cc1,103%
23,O=C1c2ccccc2C(=O)N1OS(=O)(=O)c1ccc(F)cc1,101%
24,CC(C)=CCC1=C(OCC(=O)O)C(=O)c2ccccc2C1=O,92.7%
25,CN(C)NC(=S)Nc1ccc2nc(-c3ccccn3)c(-c3ccccn3)nc2c1,101%

row,SMILES,viability
1,CC(C)c1ccc(S(=O)(=O)/N=C2\C=C(NS(=O)(=O)c3ccccc3)C(=O)c3ccccc32)cc1,80%
2,CC(C)c1ccc(S(=O)(=O)c2n[nH]n3c2nc(=O)c2ccccc23)cc1,103%
3,Cc1ccc(C(C2C(=O)CC(C)(C)CC2=O)C2C(=O)CC(C)(C)CC2=O)s1,93.8%
4,CC1=NN(c2ccc(Cl)c(C(=O)O)c2)C(=O)/C1=C\c1ccc(-c2ccc(C(=O)O)cc2)o1,100%
5,CC1=NN(c2ccc(C(=O)O)cc2)C(=O)/C1=C/c1ccc(-c2ccccc2F)o1,101%
6,COc1ccc(N2C(=NC(=O)CCCc3ccccc3)SC3CS(=O)(=O)CC32)cc1 (stereo not drawn),103%
7,O=C1C(=Cc2cccn2-c2ccc(O)cc2)C(=O)c2ccccc21,87.5%
8,O=C1NC(=S)NC1=Cc1ccco1,105%
9,COC(=O)c1c(Cl)c2n3ccccc3c(C)c(-c3ccccc3)c-2c1C(=O)OC,102%
10,COc1ccc(C(C2C(=O)CC(C)(C)CC2=O)C2C(=O)CC(C)(C)CC2=O)cc1CO,95.5%
11,Cc1ccc(CCCNC(=O)C2CCC(=O)N(Cc3cccc(F)c3)C2)cc1 (stereo not drawn),91.8%
12,CC(C)(C)OC(=O)N1CCN(C(=O)c2ncn(Cc3ccccc3)c2C(=O)N2CCN(C(=O)OC(C)(C)C)CC2)CC1,101%
13,CC1(C(=O)NNC(=O)c2ccc([N+](=O)[O-])cc2)CC1(Br)Br (stereo not drawn),99.5%
14,O=C(O)COc1ccccc1C(Nc1ccccn1)c1cc(Cl)c2cccnc2c1O (stereo not drawn),106%
15,CC(=O)NC(c1ccco1)c1cc(Cl)c2ccccc2c1O (stereo not drawn),102%
16,COc1ccc(NC(=O)c2ccccn2)cc1OC,97.5%
17,CCC(=O)NC(c1ccco1)c1cc(Cl)c2ccccc2c1O (stereo not drawn),95.8%
18,C=CCS/C(N)=N\N=C\c1cc(Br)cc([N+](=O)[O-])c1O,90.7%
19,COc1cccc(CNC(=O)CCc2nnc3ccc(NCCCN4CCCC4=O)nn23)c1,96.2%
20,CCOC(=O)C1Nc2ccccc2C2C(O)C(O)CC12 (stereo not drawn),88.7%
21,COC1C=COC2(C)Oc3c(C)c(O)c4c(O)c(c(CN5CCN(C)CC5)c(O)c4c3C2=O)NC(=O)C(C)=CC=CC(C)C(O)C(C)C(O)C(C)C(OC(C)=O)C1C (stereo not drawn),99.8%
22,O=C(C1=C(O)C(=O)N(Cc2ccco2)C1c1cccnc1)c1cc2ccccc2o1 (stereo not drawn),112%
23,O=C(O)CN1C(=O)/C(=C\c2cccc(OCc3ccccc3F)c2)SC1=S,93%
24,COc1cc(NC(=O)CSc2ncnc3sc4c(c23)CCC(C)C4)c(C(=O)O)cc1OC (stereo not drawn),104%
25,CCOC(=O)c1ccc2c(c1)n(CCO)c(C)[n+]2CC,100%

row,SMILES,viability
1,Cc1cccc2cc(C#N)c(N3CCC(O)CC3)nc12,93.1%
2,COc1cccc(N2C(=O)CC(Nc3ccc(N4CCOCC4)cc3)C2=O)c1 (stereo not drawn),98.2%
3,Cc1cc(C(C2C(=O)CC(C)(C)CC2=O)C2C(=O)CC(C)(C)CC2=O)cc(C)c1OC(F)F,103%
4,O=C(/C=C/c1ccccc1)n1cnnc1SC/C=C/c1ccccc1,98.6%
5,O=C(O)c1cc(NCc2ccc(F)cc2)ccc1N1CCOCC1,100%
6,COC(=O)CCC(=O)OC1(C)C(=O)C2=CN(C3CC3)C(c3ccc(OC)cc3)=CC2=C(Br)C1=O (stereo not drawn),98%
7,Cc1ccc(N2C(=O)C(Cl)=C(N3CCOCC3)C2=O)cc1Cl,110%
8,CCOc1cc(C(c2c(C)[nH][nH]c2=O)c2c(C)[nH][nH]c2=O)cc([N+](=O)[O-])c1O,95.1%
9,O=C(O)c1cc([N+](=O)[O-])c(Sc2nc3ccccc3[nH]2)c([N+](=O)[O-])c1,98.8%
10,Cc1ccc(C)c(N=Cc2cc3c(cc2[N+](=O)[O-])OCO3)c1,95.3%
11,O=[N+]([O-])c1cc2ccccc2c(O)c1O,102%
12,CCC1=NN2C(=N)/C(=C\c3ccc(OCc4cc(=O)n5nc(CC)sc5n4)c(OC)c3)C(=O)N=C2S1,97.3%
13,Cc1c(C2CC(=O)N(c3ccccc3)C2=O)[nH]n(-c2ccccc2)c1=O (stereo not drawn),101%
14,O=C(O)CCc1ccc(-c2ccc(Br)cc2)n1-c1ccc(O)cc1,95%
15,CCCOc1cccc(C2C(C(=O)c3cc4ccccc4o3)=C(O)C(=O)N2c2cc(C)on2)c1 (stereo not drawn),87.3%
16,O=c1c2ccccc2nc2ccc(NCc3ccco3)nn12,97%
17,CCOc1cc(/C=N/Nc2ccc(S(=O)(=O)Nc3ccccc3C(=O)O)cc2[N+](=O)[O-])cc(Cl)c1O,100%
18,Cc1nn(-c2ccccc2)c(Cl)c1/C=N/Nc1ccc(S(=O)(=O)Nc2ccccc2C(=O)O)cc1[N+](=O)[O-],90.9%
19,C=CCOc1cccc(C2C(C(=O)c3ccc(C)o3)=C(O)C(=O)N2c2nccs2)c1 (stereo not drawn),93.2%
20,O=C1C(C=NCc2ccco2)=C(O)c2ccccc21,104%
21,CC(C)C(C(=O)O)N1C(=O)/C(=C/C=C/c2ccco2)SC1=S (stereo not drawn),97%
22,CC(C(=O)O)N1C(=O)/C(=C/C=C/c2ccco2)SC1=S (stereo not drawn),95.8%
23,Cc1ccc(S(=O)(=O)NN/C(=N/S(=O)(=O)c2ccccc2)c2ccccc2)cc1,101%
24,Cc1nn(-c2ccccc2)c2c1C(c1ccncc1)C(C#N)=C(N)O2 (stereo not drawn),100%
25,CCn1nc([N+](=O)[O-])c(C(C#N)c2nc3ccccc3n2C)c(Cl)c1=O (stereo not drawn),101%

row,SMILES,viability
1,Cn1nc([N+](=O)[O-])c(C(C#N)c2nc3ccccc3n2C)c(Cl)c1=O (stereo not drawn),93.4%
2,COC(=O)c1ccccc1N/C=C1\CCc2c(c(C)nn2-c2ccccn2)C1=O,86.9%
3,CCc1sc(/C=C(/C#N)C(N)=S)cc1[N+](=O)[O-],102%
4,Cc1ccc(-n2nc(C)c3c2OC(N)=C(C#N)C3c2ccco2)cc1 (stereo not drawn),98.1%
5,CCSc1nnc(NC(=O)c2nc(S(=O)(=O)Cc3ccc(F)cc3)ncc2Cl)s1,95.4% [at 20 µM]
6,CCOC(=O)c1c(-c2ccc(-c3ccccc3)cc2)csc1NC(=O)C1C2CCC(O2)C1C(=O)O (stereo not drawn),83.1%
7,Cc1noc(C)c1C(=O)Nc1ccc(N(C)C)cc1,106%
8,CCC(=O)OC1(C)C(=O)C=C2C=C(C3CC3)OC=C2C1=O (stereo not drawn),104%
9,COc1ccc(/C=N/NC(=O)c2nnn(-c3nonc3N)c2CN(C)C2CCCCC2)cc1,100%
10,C#CCOc1c(Cl)cc(/C=C2/C(=O)ON=C2C)cc1OCC,102%
11,COc1cc(/C=C2\S/C(=N/S(=O)(=O)Cc3ccccc3)NC2=O)c([N+](=O)[O-])cc1OC,107%
12,COc1ccc(S(=O)(=O)Nc2c(O)ccc3ccccc23)cc1OC,102%
13,NC(=S)n1[nH]c(-c2ccc([N+](=O)[O-])cc2)c(N=Nc2ccccc2[N+](=O)[O-])c1=O,102%
14,CN1C(=O)/C(=C/c2ccc(C(=O)Nc3ccc(O)cc3C(=O)O)cc2)SC1=S,93.6%
15,Cc1cccc(C)c1NC(=S)NC(=O)c1ccc(Br)o1,83.4%
16,CS(=O)(=O)c1ncc(Cl)c(C(=O)Nc2ccc(N3CCOCC3)cc2)n1,92.7%
17,CCC(CO)Oc1cc(NCc2cccc(C)c2)c2ncn(C(C)C)c2c1 (stereo not drawn),89%
18,CC1(C)CC(=O)C2=C(C1)c1c(ccc3ccccc13)NC2c1cc([N+](=O)[O-])cc([N+](=O)[O-])c1O (stereo not drawn),83.6%
19,N=C1/C(=C\c2ccc(OC(=O)c3ccccc3Cl)cc2)C(=O)N=C2SC(N3CCOCC3)=NN12,101%
20,Nc1nc(C2C(=O)CCCC2=O)cs1,97.5%
21,O=C(Nc1c(F)c(F)c(F)c(F)c1F)NC1CCCCC1,93.3%
22,O=C(O)c1ccccc1N=Nc1c(O)[nH]c2ccc([N+](=O)[O-])cc12,86.8%
23,CC(C)c1ccc(N2C(=O)C(Cl)=C(N3CCOCC3)C2=O)cc1,97.4%

# — PubChem BioAssay AID588742 (Southern Research Specialized Biocontainment Screening …, 2011)
